Values without a mark were called inactive. Activity calls are given as the source filed them. The call rests on the fitted dose curve; in most records, active means well fitted curve in the direction sought with a large enough effect; inconclusive means small, poorly fitted or top-dose-only effect, or another doubt; inactive means no such curve, though single readings can be large; an effect the other way counts as inactive or inconclusive.

Sequence of Alpha-galactosidase (Coffea arabica) (Q42656 whole entry, looked up): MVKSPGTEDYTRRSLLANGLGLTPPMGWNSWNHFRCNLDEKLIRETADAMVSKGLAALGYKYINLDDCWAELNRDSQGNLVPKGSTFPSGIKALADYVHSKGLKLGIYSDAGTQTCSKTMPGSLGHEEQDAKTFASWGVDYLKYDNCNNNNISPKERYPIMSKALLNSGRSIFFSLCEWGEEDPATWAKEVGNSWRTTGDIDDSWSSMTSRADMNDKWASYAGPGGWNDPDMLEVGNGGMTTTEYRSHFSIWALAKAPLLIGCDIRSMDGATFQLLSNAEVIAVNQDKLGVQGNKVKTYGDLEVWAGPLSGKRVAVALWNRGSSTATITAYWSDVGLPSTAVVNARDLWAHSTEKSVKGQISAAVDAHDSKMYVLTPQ

In one assay the target is Alpha-galactosidase (Coffea arabica) (UniProt Q42656). The assay is described as follows: Counterscreen for Glucocerebrosidase Inhibitors: qHTS Assay for Coffee Bean alpha-Galactosidase at pH 4.5 (AID 957).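 Further: plate controls were enzyme alone for no effect and no enzyme for full effect.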 The following applies: purified coffee bean alpha-galactosidase, fluorogenic substrate; series mostly up to 76.9 µM; activity change, negative = inhibition: at the top concentration. An outline of the steps:
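Fluorogenic read-out: 4-methylumbelliferone at Ex 365/Em 440 nm after NaOH/glycine stop (pH 10). Enzyme 2 nM, 4-MU-alpha-galactoside 80 uM, citrate buffer pH 4.5, 20 min RT; normalized to no-enzyme and enzyme controls.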
(In general: The purpose of a counterscreen is to sort out artefacts and off-target activity.)
For the compound `CCOC(=O)[C@@]12C[C@@H]1/C(=N/O)c1ccccc1O2`, the “activity change, negative = inhibition” value was 4.58%.

As to `Oc1cc2c(c(Cl)c1O)CCNC[C@H]2c1ccccc1`, the “activity change, negative = inhibition” value is -1.33%.

On to `CCCCCCCCCCCCCCCC(=O)O[C@H](CC(=O)O)C[N+](C)(C)C`, for which the “activity change, negative = inhibition” value was -0.397%.

In the case of `OC[C@@H]1O[C@@H](n2cnc3c(N[C@@H]4C[C@@H]5CC[C@H]4C5)ncnc32)[C@@H](O)[C@H]1O`, the “activity change, negative = inhibition” value was 1.34%.

Regarding `N.N.N.N.N.N.N.N.N.N.N.N.N.N.O.O.[Ru].[Ru].[Ru]`, the “activity change, negative = inhibition” value was 0.406%.

Turning to `CN1C[C@@H](C(=O)N[C@]2(C)O[C@]3(O)[C@H]4CCCN4C(=O)[C@H](Cc4ccccc4)N3C2=O)C[C@H]2c3cccc4[nH]cc(c34)C[C@@H]21`, the “activity change, negative = inhibition” value is -2.51%.

Regarding `CC1=C(\C=C/C(C)=C/C=C\C(C)=C\C(=O)O)C(C)(C)CCC1`, the result was inactive.

Take `c1ccc([C@@H]2CN3CCSC3=N2)cc1`: the outcome was inactive.

Regarding `CC(C)[C@H]1C(=O)C(C(N)=O)=C(O)[C@]2(O)C(=O)C3=C(O)c4c(O)ccc(N(C)C)c4C[C@H]3C[C@@H]12`, the “activity change, negative = inhibition” value was -1.93%.

With `Nc1nc(Cl)nc2c1ncn2[C@@H]1O[C@@H](CO)[C@@H](O)[C@H]1O`, the “activity change, negative = inhibition” value was 3.06%.

Turning to `O=C(/C=C\c1ccc(O)cc1)c1ccc(O)cc1O`, the “activity change, negative = inhibition” value is -10.9%.

For the compound `N[C@H](Cc1ccc(F)cc1)C(=O)O`, the “activity change, negative = inhibition” value is -1.08%.

As to `O=C(O)CC[C@@H](NC(=O)c1ccccc1C(=O)O)C(=O)O`, the “activity change, negative = inhibition” value is 3.46%.

Turning to `CCN1CCC[C@@H]1CNC(=O)c1c(O)c(Cl)cc(Cl)c1OC`, the “activity change, negative = inhibition” value is -0.0171%.

With `CC1=C(C(=O)O)N2C(=O)[C@@H](NC(=O)[C@@H](N)c3ccccc3)[C@@H]2SC1`, the “activity change, negative = inhibition” value is 0.14%.

On to `CCCCCCCCCC(=O)N[C@@H](CN1CCOCC1)[C@@H](O)c1ccccc1`, for which the “activity change, negative = inhibition” value is -6.72%.

`CNc1ncnc2c1ncn2[C@@H]1O[C@@H](CO)[C@H](O)[C@@H]1O`: the “activity change, negative = inhibition” value was 0.863%.

Take `CC(=O)O[C@@H](C)C[N+](C)(C)C`: the “activity change, negative = inhibition” value is 0.484%.

Take `COC(=O)C1=C(C)NC(C)=C([N+](=O)[O-])[C@H]1c1ccccc1C(F)(F)F`: the “activity change, negative = inhibition” value was -5.36%.

On to `C[C@]1(C2CCCC2)Cc2cc(OCC(=O)O)c(Cl)c(Cl)c2C1=O`, for which the “activity change, negative = inhibition” value is 0.194%.

Turning to `NC[C@@H]1O[C@@H](O[C@H]2[C@@H](O)[C@H](O[C@@H]3[C@H](O)[C@H](N)C[C@H](N)[C@H]3O[C@@H]3O[C@@H](CO)[C@H](O)[C@H](O)[C@@H]3N)O[C@H]2CO)[C@H](N)[C@H](O)[C@@H]1O`, the “activity change, negative = inhibition” value was -1.06%.

In the case of `NC(=NCc1ccc(Cl)c(Cl)c1)NC(=O)c1nc(Cl)c(N)nc1N`, the “activity change, negative = inhibition” value is -0.642%.

For the compound `CNC(=O)[C@@H]1O[C@@H](n2cnc3c(NCc4cccc(I)c4)ncnc32)[C@H](O)[C@@H]1O`, the “activity change, negative = inhibition” value was -1.11%.

As for `CC[C@H](NC(C)C)[C@H](O)c1ccc(O)c(O)c1`, the “activity change, negative = inhibition” value was -2.23%.

On to `O=c1ccn([C@@H]2O[C@@H](COP(=O)(O)OP(=O)(O)O)[C@H](O)[C@@H]2O)c(=O)[nH]1`, for which the “activity change, negative = inhibition” value was 2.26%.

For `Nc1ncnc2c1nc(Sc1ccc(Cl)cc1)n2[C@@H]1O[C@H]2COP(=O)(O)O[C@@H]2[C@H]1O`, the “activity change, negative = inhibition” value is -1.89%.

On to `C[C@@H]1C[C@@H]2[C@H]3CCC4=CC(=O)C=C[C@]4(C)[C@]3(F)[C@@H](O)C[C@@]2(C)[C@@]1(O)C(=O)CO`, for which the “activity change, negative = inhibition” value is -0.934%.

Turning to `CCCCC[C@H](O)CCCC(=O)O`, the “activity change, negative = inhibition” value is 3.11%.

With `COC(=O)c1c(-c2cc(OC)c(OC)c(OC)c2)c2ccnc(OCc3ncccn3)c2c(=O)n1Cc1ccnc(C)c1`, the “activity change, negative = inhibition” value is -2.19%.

Consider `CSc1ccc2c(c1)N(CC[C@H]1CCCCN1C)c1ccccc1S2`, for which the “activity change, negative = inhibition” value was -6.02%.

Turning to `CCn1ccnc1C[C@@H]1COc2ccccc2O1`, the “activity change, negative = inhibition” value was -0.846%.

On to `C[C@H](N=C(NC#N)Nc1ccncc1)C(C)(C)C`, for which the “activity change, negative = inhibition” value is 0.516%.

As to `CN(C)c1ccc(/C=C2/C(=O)Nc3ccccc32)cc1`, the “activity change, negative = inhibition” value was -11.7%.

Take `C[C@H](N)C1CCC(C(=O)Nc2ccncc2)CC1` (stereo partly drawn): the “activity change, negative = inhibition” value was -1.96%.

Take `Nc1ncnc2c1ncn2[C@@H]1O[C@@H](COP(=O)(O)OP(=O)(O)OP(=O)(O)OP(=O)(O)OC[C@@H]2O[C@@H](n3cnc4c(N)ncnc43)[C@@H](O)[C@H]2O)[C@H](O)[C@@H]1O`: the “activity change, negative = inhibition” value was -1.22%.

Consider `N=c1ccn2c(n1)O[C@@H]1[C@@H](O)[C@H](CO)O[C@H]12`, for which the “activity change, negative = inhibition” value was -3.58%.

Turning to `CCCCCC[C@@H]([C@H](C)O)n1cnc2c(N)ncnc21`, the “activity change, negative = inhibition” value is 0.45%.

Regarding `Nc1nc(SCc2ccc([N+](=O)[O-])cc2)c2ncn([C@@H]3O[C@@H](CO)[C@@H](O)[C@H]3O)c2n1`, the “activity change, negative = inhibition” value was -3.78%.

For the compound `CN[C@]1(C)[C@@H]2CC[C@@H](C2)C1(C)C`, the “activity change, negative = inhibition” value is -2.75%.

The next assay has the same target. Description: Counterscreen for Glucocerebrosidase Inhibitors: qHTS Assay for Coffee Bean alpha-Galactosidase at pH 5.9 (AID 998).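 Further: plate controls were uninhibited enzyme for no effect and no-enzyme basal signal for full effect.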 The following applies: coffee bean alpha-galactosidase enzyme assay; series mostly up to 76.9 µM; activity, negative = inhibition: at the top concentration. An outline of the steps:
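Enzyme 2 nM + cpd (0.7 nM–77 uM titration) + 4-MU-alpha-Gal 80 uM, pH 5.9 citrate/Tween-20, RT 20 min, NaOH/glycine stop pH 10, fluor 365/440. Normalized to no-enzyme and full-activity controls; Hill-fit AC50.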
`CCOC(=O)[C@@]12C[C@@H]1/C(=N/O)c1ccccc1O2`: the “activity, negative = inhibition” value is 2.95%.

In the case of `Oc1cc2c(c(Cl)c1O)CCNC[C@H]2c1ccccc1`, the “activity, negative = inhibition” value was 0.658%.

For `CCCCCCCCCCCCCCCC(=O)O[C@H](CC(=O)O)C[N+](C)(C)C`, the “activity, negative = inhibition” value was -0.58%.

For `OC[C@@H]1O[C@@H](n2cnc3c(N[C@@H]4C[C@@H]5CC[C@H]4C5)ncnc32)[C@@H](O)[C@H]1O`, the “activity, negative = inhibition” value is -0.691%.

On to `N.N.N.N.N.N.N.N.N.N.N.N.N.N.O.O.[Ru].[Ru].[Ru]`, for which the “activity, negative = inhibition” value was 3.71%.

For `CN1C[C@@H](C(=O)N[C@]2(C)O[C@]3(O)[C@H]4CCCN4C(=O)[C@H](Cc4ccccc4)N3C2=O)C[C@H]2c3cccc4[nH]cc(c34)C[C@@H]21`, the “activity, negative = inhibition” value is -1.17%.

As for `CC1=C(\C=C/C(C)=C/C=C\C(C)=C\C(=O)O)C(C)(C)CCC1`, the compound was called inactive.

For the compound `c1ccc([C@@H]2CN3CCSC3=N2)cc1`, the compound was called inactive.

Take `CC(C)[C@H]1C(=O)C(C(N)=O)=C(O)[C@]2(O)C(=O)C3=C(O)c4c(O)ccc(N(C)C)c4C[C@H]3C[C@@H]12`: the “activity, negative = inhibition” value is -3.92%.

`Nc1nc(Cl)nc2c1ncn2[C@@H]1O[C@@H](CO)[C@@H](O)[C@H]1O`: the “activity, negative = inhibition” value was 2.07%.

In the case of `O=C(/C=C\c1ccc(O)cc1)c1ccc(O)cc1O`, the “activity, negative = inhibition” value was -6.71%.

Take `N[C@H](Cc1ccc(F)cc1)C(=O)O`: the “activity, negative = inhibition” value is 2.27%.

As for `O=C(O)CC[C@@H](NC(=O)c1ccccc1C(=O)O)C(=O)O`, the “activity, negative = inhibition” value is 0.35%.

With `CCN1CCC[C@@H]1CNC(=O)c1c(O)c(Cl)cc(Cl)c1OC`, the “activity, negative = inhibition” value was 0.588%.

Turning to `CC1=C(C(=O)O)N2C(=O)[C@@H](NC(=O)[C@@H](N)c3ccccc3)[C@@H]2SC1`, the “activity, negative = inhibition” value is -4.58%.

Consider `CCCCCCCCCC(=O)N[C@@H](CN1CCOCC1)[C@@H](O)c1ccccc1`, for which the “activity, negative = inhibition” value was -5.34%.

Regarding `CNc1ncnc2c1ncn2[C@@H]1O[C@@H](CO)[C@H](O)[C@@H]1O`, the “activity, negative = inhibition” value was 3.21%.

For the compound `CC(=O)O[C@@H](C)C[N+](C)(C)C`, the “activity, negative = inhibition” value was 4.13%.

`COC(=O)C1=C(C)NC(C)=C([N+](=O)[O-])[C@H]1c1ccccc1C(F)(F)F`: the “activity, negative = inhibition” value was -4%.

`C[C@]1(C2CCCC2)Cc2cc(OCC(=O)O)c(Cl)c(Cl)c2C1=O`: the “activity, negative = inhibition” value was 1.36%.

For `NC[C@@H]1O[C@@H](O[C@H]2[C@@H](O)[C@H](O[C@@H]3[C@H](O)[C@H](N)C[C@H](N)[C@H]3O[C@@H]3O[C@@H](CO)[C@H](O)[C@H](O)[C@@H]3N)O[C@H]2CO)[C@H](N)[C@H](O)[C@@H]1O`, the “activity, negative = inhibition” value was -1.39%.

Consider `NC(=NCc1ccc(Cl)c(Cl)c1)NC(=O)c1nc(Cl)c(N)nc1N`, for which the “activity, negative = inhibition” value was -5.74%.

Regarding `CNC(=O)[C@@H]1O[C@@H](n2cnc3c(NCc4cccc(I)c4)ncnc32)[C@H](O)[C@@H]1O`, the “activity, negative = inhibition” value was -0.303%.

With `CC[C@H](NC(C)C)[C@H](O)c1ccc(O)c(O)c1`, the “activity, negative = inhibition” value was -2.48%.

In the case of `O=c1ccn([C@@H]2O[C@@H](COP(=O)(O)OP(=O)(O)O)[C@H](O)[C@@H]2O)c(=O)[nH]1`, the “activity, negative = inhibition” value was 1.08%.

Take `Nc1ncnc2c1nc(Sc1ccc(Cl)cc1)n2[C@@H]1O[C@H]2COP(=O)(O)O[C@@H]2[C@H]1O`: the “activity, negative = inhibition” value was -1.18%.

`C[C@@H]1C[C@@H]2[C@H]3CCC4=CC(=O)C=C[C@]4(C)[C@]3(F)[C@@H](O)C[C@@]2(C)[C@@]1(O)C(=O)CO`: the “activity, negative = inhibition” value is 0.909%.

On to `CCCCC[C@H](O)CCCC(=O)O`, for which the “activity, negative = inhibition” value was -0.143%.

`COC(=O)c1c(-c2cc(OC)c(OC)c(OC)c2)c2ccnc(OCc3ncccn3)c2c(=O)n1Cc1ccnc(C)c1`: the “activity, negative = inhibition” value is -1.05%.

As to `CSc1ccc2c(c1)N(CC[C@H]1CCCCN1C)c1ccccc1S2`, the “activity, negative = inhibition” value is -3.15%.

As for `CCn1ccnc1C[C@@H]1COc2ccccc2O1`, the “activity, negative = inhibition” value was -0.772%.

As for `C[C@H](N=C(NC#N)Nc1ccncc1)C(C)(C)C`, the “activity, negative = inhibition” value is -0.722%.

For `CN(C)c1ccc(/C=C2/C(=O)Nc3ccccc32)cc1`, the “activity, negative = inhibition” value is -11.5%.

In the case of `C[C@H](N)C1CCC(C(=O)Nc2ccncc2)CC1` (stereo partly drawn), the “activity, negative = inhibition” value was -1.9%.

As for `Nc1ncnc2c1ncn2[C@@H]1O[C@@H](COP(=O)(O)OP(=O)(O)OP(=O)(O)OP(=O)(O)OC[C@@H]2O[C@@H](n3cnc4c(N)ncnc43)[C@@H](O)[C@H]2O)[C@H](O)[C@@H]1O`, the “activity, negative = inhibition” value is -2.17%.

With `N=c1ccn2c(n1)O[C@@H]1[C@@H](O)[C@H](CO)O[C@H]12`, the “activity, negative = inhibition” value is 0.942%.

In the case of `CCCCCC[C@@H]([C@H](C)O)n1cnc2c(N)ncnc21`, the “activity, negative = inhibition” value is 4.2%.

Consider `Nc1nc(SCc2ccc([N+](=O)[O-])cc2)c2ncn([C@@H]3O[C@@H](CO)[C@@H](O)[C@H]3O)c2n1`, for which the “activity, negative = inhibition” value is 3.03%.

Turning to `CN[C@]1(C)[C@@H]2CC[C@@H](C2)C1(C)C`, the “activity, negative = inhibition” value was -0.0387%.

The values are drawn from PubChem BioAssay (NCATS).
